The text below walks through data of PubChem BioAssay (NCATS).

Inconclusive results are not listed. Activity calls are given as the source filed them. The call rests on the fitted dose curve; in most records, active means well fitted curve in the direction sought with a large enough effect; inconclusive means small, poorly fitted or top-dose-only effect, or another doubt; inactive means no such curve, though single readings can be large; an effect the other way counts as inactive or inconclusive.

Assay [1] can be described thus: NS1 protein of Zika virus - qHTS assay to identify small molecule inhibitors in human HEK 293 cells (AID 1347053). Further: series mostly up to about 46 µM; nearly all actives have a fitted effect of over 55% in size. The gist of the method:
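HEK 293 cells pretreated with compound for 1 h, then infected with ZIKV MR766 (MOI 0.5) for 24 h at 37 C. NS1 detected by TR-FRET with two anti-NS1 antibodies; normalized to uninfected (0%) and infected (100%) wells.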

Assay [2] can be described thus: qHTS of pediatric cancer cell lines to identify multiple opportunities for drug repurposing: Primary screen for TC32 cells (AID 1347089). Further: nearly all actives have a fitted effect of over 60% in size. The gist of the method:
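In the primary qHTS, MIPE compounds were tested at 11 concentrations (0.78 nM to 46 µM) and NPC compounds at 8 (0.59 nM to 46 µM) on TC32 cells for 48 h. CellTiter-Glo luminescence gave viability.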

A short description of assay [3]: qHTS of pediatric cancer cell lines to identify multiple opportunities for drug repurposing: Primary screen for DAOY cells (AID 1347090). Further: series mostly up to about 46 µM; nearly all actives have a fitted effect of over 55% in size. The gist of the method:
(§1)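 Viability measured as metabolically active cells via CellTiter-Glo luminescence following 48 hours of compound exposure, 11-point dilutions in confirmatory testing. 500-1,000 cells/well plated 5 hours before dosing; controls were DMSO and 2.3 µM bortezomib.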
(Quantitative high-throughput screening tests each substance at several concentrations.)

A short description of assay [4]: qHTS of pediatric cancer cell lines to identify multiple opportunities for drug repurposing: Primary screen for U-2 OS cells (AID 1347096). Further: nearly all actives have a fitted effect of over 50% in size. In short, it runs like this:
(§2)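 Viability after 48 h compound treatment at 37C, 500-1,000 cells/well, read as ATP luminescence with CellTiter-Glo. Primary screens used 11-point (MIPE, 0.78 nM-46 µM) or 8-point (NPC, 0.59 nM-46 µM) final concentrations; follow-up screens used 11-point dilutions.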

The nature of assay [5]: qHTS of pediatric cancer cell lines to identify multiple opportunities for drug repurposing: Primary screen for LAN-5 cells (AID 1347100). The gist of the method: as §2
Assay [6] in a line: qHTS of pediatric cancer cell lines to identify multiple opportunities for drug repurposing: Primary screen for BT-12 cells (AID 1347101). Further: nearly all actives have a fitted effect of over 25% in size. Further: potency means the concentration at half of the fitted maximal effect. In short, it runs like this: (§3)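 Cells (500-1,000/well) rested 5 h, then received compounds for 48 h; metabolically active cells were measured by CellTiter-Glo luminescence. Final concentrations spanned up to 46 µM (MIPE, 11-point) or 0.59 nM-46 µM (NPC, 8-point) in primary screens, 11-point in follow-ups.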

Assay [7] in a line: qHTS of pediatric cancer cell lines to identify multiple opportunities for drug repurposing: Primary screen for SK-N-MC cells (AID 1347093). Further: potency means the concentration at half of the fitted maximal effect. In short, it runs like this:
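Metabolically active cells were quantified by ATP-dependent luminescence (CellTiter-Glo, 15 min at room temperature) following 48 h treatment. Cells had been plated at 500-1,000 per well and settled for 5 h beforehand.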

The nature of assay [8]: qHTS of pediatric cancer cell lines to identify multiple opportunities for drug repurposing: Primary screen for BT-37 cells (AID 1347094). Further: series mostly up to about 57 µM. In short, it runs like this: (§4)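 500-1,000 cells/well; 5 h pre-incubation 37 °C/5% CO2; compound pinned; 48 h; CellTiter-Glo, 15 min RT; luminescence. MIPE 11-pt from 0.78 nM, NPC 8-pt from 0.59 nM final. Bortezomib 2.3 µM final as positive control.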

A short description of assay [9]: qHTS of pediatric cancer cell lines to identify multiple opportunities for drug repurposing: Primary screen for OHS-50 cells (AID 1347103). Further: nearly all actives have a fitted effect of over 40% in size. Further: potency means the concentration at half of the fitted maximal effect. In short, it runs like this: as §3
Assay [10] is described as follows: qHTS of pediatric cancer cell lines to identify multiple opportunities for drug repurposing: Primary screen for SJ-GBM2 cells (AID 1347091). In short, it runs like this: as §1
A short description of assay [11]: qHTS of pediatric cancer cell lines to identify multiple opportunities for drug repurposing: Primary screen for Saos-2 cells (AID 1347097). Further: nearly all actives have a fitted effect of over 40% in size. Further: potency means the concentration at half of the fitted maximal effect. The gist of the method: as §4
Assay [12] in a line: qHTS of pediatric cancer cell lines to identify multiple opportunities for drug repurposing: Primary screen for SK-N-SH cells (AID 1347098). Further: nearly all actives have a fitted effect of over 65% in size. Further: potency means the concentration at half of the fitted maximal effect. The gist of the method:
as §3

The nature of assay [13]: qHTS of pediatric cancer cell lines to identify multiple opportunities for drug repurposing: Primary screen for NB1643 cells (AID 1347099). Further: nearly all actives have a fitted effect of over 50% in size. In short, it runs like this:
as §4

Assay [14] is described as follows: qHTS of pediatric cancer cell lines to identify multiple opportunities for drug repurposing: Primary screen for Rh18 cells (AID 1347102). Further: nearly all actives have a fitted effect of over 65% in size. In short, it runs like this: as §2
Assay [15] is described as follows: qHTS of pediatric cancer cell lines to identify multiple opportunities for drug repurposing: Primary screen for NB-EBc1 cells (AID 1347095). The gist of the method: as §4
A short description of assay [16]: qHTS of pediatric cancer cell lines to identify multiple opportunities for drug repurposing: Primary screen for A673 cells (AID 1347092). Further: nearly all actives have a fitted effect of over 45% in size. The gist of the method: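 48 h compound exposure, A673, 500-1,000 cells/well, 37 degrees C/5% CO2. MIPE: 11-point, 0.78 nM-46 µM; NPC: 8-point, 0.59 nM-46 µM (final). Readout CellTiter-Glo luminescence after 15 min RT.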

In the case of `O=C(NO)c1ccccc1`, the Potency result in assay [1], in assay [2], in assay [3], in [4], in assay [5] and in assay [6] was “inactive” each time.
In the case of `OCc1c[nH]c2ccccc12`, the Potency entry in assay [1], in [2], in assay [3], in assay [8] and in assay [9] was “inactive” each time. The Potency in assay [7] was 21.7 µM (active).
Take `COC(=O)/C=C\C(=O)OC`: the Potency result in assay [1], in assay [2], in assay [3], in assay [10], in [7] and in [8] was “inactive” throughout. The Potency result in assay [4], in assay [11], in assay [12], in [13], in assay [5] and in assay [6] was “inactive” throughout. Further, the Potency entry in assay [14] and in assay [9] was “inactive” throughout.
With `O=C(CCC1CCN(Cc2ccccc2)CC1)c1ccc2c(c1)NCCCC2`, the Potency result in [1], in assay [2], in assay [3], in [15], in assay [4] and in [11] was “inactive” throughout. Further, the Potency result in [13], in assay [5] and in [14] was “inactive” in each case. For the same molecule, in [12], the Potency was 30.7 µM (active).
On to `CN1C(CSCC(F)(F)F)Nc2cc(Cl)c(S(N)(=O)=O)cc2S1(=O)=O` (centres undefined), for which the Potency result in assay [1], in assay [2], in assay [10], in [16], in [7] and in assay [8] was “inactive” in each case. For the same molecule, the Potency entry in assay [15], in assay [4], in assay [11], in assay [12], in assay [13] and in assay [5] was “inactive” in each case. Moreover, the Potency entry in assay [6] and in assay [14] was “inactive” in each case.
For `CCC(C(=O)OCCN1CCOC(c2ccccc2)C1C)c1ccccc1` (centres undefined), the Potency result in assay [1], in [2], in assay [3], in assay [16], in [7] and in assay [8] was “inactive” in each case. Further, the Potency entry in [15], in [4], in [11], in assay [13], in assay [5] and in [14] was “inactive” each time.
For `COc1cc2nc(Cl)nc(N)c2cc1OC`, the Potency entry in assay [1], in assay [2], in assay [3], in assay [10], in [8] and in assay [15] was “inactive” in each case. The Potency result in assay [11], in assay [12], in assay [13], in assay [5] and in assay [14] was “inactive” throughout.
`O=C(c1cc(O)c(O)c(O)c1)c1ccc(O)c(O)c1O`: the Potency entry in [1], in [2], in assay [3], in assay [10], in assay [15] and in assay [13] was “inactive” each time. In addition, the Potency entry in assay [14] is “inactive”. In addition, the Potency in [11] is 26.6 µM (active); in assay [9] it was 24.6 µM (active).
Take `CN(C)[C@@H]1C(=O)C(C(N)=O)=C(O)[C@@]2(O)C(=O)C3=C(O)c4c(O)cccc4C[C@H]3C[C@@H]12`: the Potency entry in assay [1], in [2], in assay [3], in assay [10], in assay [7] and in [15] was “inactive” each time. Further, the Potency entry in [4], in [11], in assay [12] and in assay [13] was “inactive” throughout. For the same molecule, the Potency in assay [6] is 17.4 µM (active).
For `CC(C)(C)NCC(O)COc1ccccc1OCC1CCCO1` (centres undefined), the Potency entry in assay [1], in assay [2], in assay [10], in assay [16], in assay [7] and in assay [8] was “inactive” each time. Besides, the Potency entry in assay [15], in assay [4], in assay [11], in assay [12], in assay [13] and in [5] was “inactive” throughout. Besides, the Potency entry in assay [6] and in assay [14] was “inactive” throughout.
For the molecule `CC(=O)OC/C=C(C)/C=C/C=C(C)/C=C/C1=C(C)CCCC1(C)C`, the Potency entry in [1], in assay [2], in [3], in assay [10], in assay [8] and in assay [15] was “inactive” each time. The Potency result in assay [4], in [12], in assay [13], in [5], in [14] and in assay [9] was “inactive” in each case.
